Proteasome disasm: inhibitors of ATP-driven 26S proteasome dissociation, primary screen, biochemical, bead-based flow cytometry, GFP-tagged proteasome | anti-FLAG beads, GFP-proteasome disassembly | inhibition of disassembly, % (concentration not given with the values) | actives 0.2% (n = 24,000) | AID 751, 2007;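 active means inhibition of disassembly above about 33%, limit read from the data; inconclusive means likely self-fluorescent, control bead median signal at least 40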;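 further: plate controls were ATP control with full disassembly for no effect and ATP-gamma-S intact proteasomes for full effect; higher percent means more bead fluorescence retained so stronger block of disassembly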
LNCaP diff act: activators of LNCaP prostate cell differentiation, primary screen, flow cytometry side scatter; actives 0.56% (n = 24,000); side scatter shift, % at 10 µM; 4 d;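 active means side scatter shift above 30%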;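 further: androgen-responsive LNCaP prostate cancer cells in charcoal-stripped serum medium; percent of cells past a gate set so DMSO wells show 10% shift; higher shift means more granular cells and more differentiation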
S aureus QS inh: S. aureus quorum sensing inhibitors, primary screen, RNAIII-GFP reporter, flow cytometry | S. aureus RN6390 RNAIII-GFP reporter, AIP-induced, flow cytometry 3 h | actives 0.3% (n = 24,000) | inhibition, % at 2 µM;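 active means share of bacteria positive for the green fluorescent reporter and its mean brightness both inhibited by 50% or more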;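 further: 0% = AIP-stimulated control and 100% = unstimulated bacteria without AIP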
An asterisk follows results filed as active; u = inconclusive; x = no result given. Sampled rows, rich in hits. Any-hit rate of the full collection: about 0.91%.

SMILES | Proteasome disasm | LNCaP diff act | S aureus QS inh
CCc1ccc2[nH]c(=O)c(CN(CCCN3CCOCC3)C(=O)Nc3ccc(Cl)cc3)cc2c1 | x | x | 93.5*
Cc1ccc(C)c2[nH]c(=O)c(CN(CCN3CCCC3)C(=O)Nc3cccc(Cl)c3)cc12 | u | 73.0* | 84.4*
Cc1oc(-c2ccc(Cl)cc2)nc1CS(=O)CC(=O)NCCN1CCCC1 (stereo not drawn) | 154.5* | 11.0 | -0.9
CC(C)OP(=O)(c1ccc(N(C)C)cc1)C(O)c1ccccc1F (stereo not drawn) | 1.0 | 8.0 | -2.3
COc1cccc(N2CCN(Cc3nc(N)nc(Nc4ccccc4OC)n3)CC2)c1 | -0.9 | 12.0 | -0.3
O=c1cc(Nc2ccc3c(c2)OCCO3)[nH]c(=O)n1C1CCCCC1 | 107.9* | 6.0 | -4.6
CCOC(=O)N1CCC(NC(=O)C2CCCN(Cc3nc(-c4cccc(Cl)c4)oc3C)C2)CC1 (stereo not drawn) | 10.4 | 4.0 | 0.1
Cc1cc(NC(=O)c2noc3c2CCc2ccccc2-3)n(-c2ccccc2)n1 | 0.3 | 35.0* | -5.2
N#Cc1cnc(SCCc2ccccc2)nc1N | 88.2* | 21.0 | -3.0
COc1ccccc1CN1C(=O)C2CC=CCC2C1=O (stereo not drawn) | -2.9 | 13.0 | -1.1
Cc1cc(C)c2cc(CN(CCN3CCCC3)C(=O)Nc3ccc(F)cc3)c(=O)[nH]c2c1 | x | x | -0.2
Cn1cccc1Cc1nnc(SCC(=O)Nc2ccc3c(c2)OCCO3)n1CCc1ccccc1 | 0.8 | 8.0 | 33.1
CC(C)N1C(=O)CCC1C(=O)NCCc1ccc(Cl)cc1 (stereo not drawn) | 0.8 | 6.0 | 0.0
COc1cccc(C(=O)Cn2c(=O)n(CC3CCCO3)c(=O)c3ccccc32)c1 (stereo not drawn) | 1.5 | 6.0 | 2.0
Cc1ccc(CNc2nc3ccccc3n3nnnc23)cc1 | 3.8 | 35.0* | 2.1
Cc1cc(NC(=O)Nc2cc(C)nn2-c2ccccc2)n(-c2ccccc2)n1 | -3.5 | 2.0 | 4.9
COc1ccc(NC(=O)C(CCS(C)(=O)=O)NC(C)=O)cc1 (stereo not drawn) | -3.6 | 12.0 | -0.8
O=C(C1CC1)N1CCN=C1SCc1ccccc1Cl | -2.1 | 3.0 | -0.7
Fc1ccc(-c2nnc3ccc(N4CCc5ccccc5C4)nn23)cc1 | 2.1 | 5.0 | 69.1*
CCOC(=O)N1CCC(Nc2nc3ccccc3n3nnnc23)CC1 | 3.8 | 9.0 | 0.9
CCc1ccc2[nH]c(=O)c(CN(CCCN3CCOCC3)C(=O)Nc3cccc(Cl)c3)cc2c1 | x | x | 60.1*
CCN1CCN(CCNC(=O)C2CCCN(Cc3nc(-c4cccc(Cl)c4)oc3C)C2)CC1 (stereo not drawn) | 0.6 | 44.0* | -0.1
Cc1ccc(S(=O)(=O)Nc2cc(C(=O)NCCN3CCCC3)ccc2N2CCCCC2)cc1 | 105.2* | 22.0 | 3.0
COc1ccc(Nc2nc(N)nc(CN3CCC(Cc4ccccc4)CC3)n2)cc1 | 0.6 | 49.0* | 3.0
COc1cccc(Oc2cnc(N)nc2-c2ccc(OC)cc2O)c1 | 0.1 | 29.0 | 61.8*
SMILES | Proteasome disasm | LNCaP diff act | S aureus QS inh
CCOc1ccc(S(=O)(=O)N2CCN(c3ccccc3OC)CC2)c2cccnc12 | 0.6 | 7.0 | -0.4
O=c1c2nnn(Cc3ccccc3)c2ncn1-c1ccccc1 | -0.2 | 8.0 | -2.4
CCCN(CCC)CCNC(=O)C1CCN(Cc2nc(-c3ccc(Cl)cc3)oc2C)CC1 | 2.8 | 87.0* | -1.6
O=c1[nH]c(N2CCCCC2)nc2c1CCCC2 | -0.7 | 3.0 | -12.4
O=C1NC(Cc2c[nH]c3ccccc23)C(=O)N1CCOc1ccccc1 (stereo not drawn) | -1.1 | 2.0 | 0.0
O=C(C1CCCN(S(=O)(=O)c2cccs2)C1)N1CCN(C2CCCCC2)CC1 (stereo not drawn) | -1.1 | 7.0 | -2.8
O=C(Nc1ccccc1)N(CCCN1CCOCC1)Cc1cc2cc3c(cc2[nH]c1=O)OCCO3 | -4.0 | 9.0 | 1.8
CCOc1ccc(C2CC(c3cccc(OC)c3OC)n3nnnc3N2)cc1Cl (stereo not drawn) | -1.3 | 4.0 | 18.8
COc1ccc(C(=O)COC(=O)CCn2nnc(-c3cccs3)n2)cc1 | 0.6 | 1.0 | -0.9
Cc1oc(-c2ccc(Cl)cc2)nc1CN1CCC(C(=O)NCc2cccnc2)CC1 | 8.4 | 17.0 | -2.8
COC(=O)c1ccc(OCC2c3cc(OC)c(OC)cc3CCN2C(=O)c2ccco2)cc1 (stereo not drawn) | -0.1 | 6.0 | 3.4
CCOC(=O)C1=C(C)N=c2s/c(=C\c3ccncc3)c(=O)n2C1c1ccc2c(c1)OCO2 (stereo not drawn) | 1.5 | 35.0* | -1.5
CC1CCCC(C)N1c1nnc(N)s1 (stereo not drawn) | -0.4 | 2.0 | -1.7
CCC(C)NC(=O)c1c(-c2cc(Cl)c(OC)c(Cl)c2)noc1C (stereo not drawn) | 0.1 | 15.0 | -1.0
Cc1ccc(S(=O)(=O)Nc2cc(C(=O)NCCN(C)C)ccc2N2CCCCC2)cc1 | 0.0 | 17.0 | -0.5
O=C(Nc1ccccc1C(F)(F)F)N1CCN(c2ccc3nnc(-c4ccc(F)cc4)n3n2)CC1 | 5.4 | 12.0 | -4.8
Cc1ccc2[nH]c(=O)c(CN(CCN3CCOCC3)C(=O)Nc3ccc(F)cc3)cc2c1 | x | x | -1.6
Cc1ccc(NC(=O)c2cc(C)on2)cc1 | 1.0 | 5.0 | 76.1*
Cc1nc2c(ccc3nc(NC(=O)c4ccc5c(c4)OCCO5)sc32)s1 | -0.4 | 6.0 | 57.1*
Cc1ccc(-c2nc(CS(=O)CC(=O)NCCN3CCCC3)c(C)o2)cc1 (stereo not drawn) | -0.2 | 7.0 | -10.5
CCOc1ccc(C2c3c(oc4ccccc4c3=O)C(=O)N2c2ccccn2)cc1OC (stereo not drawn) | -1.0 | 11.0 | -0.1
COc1ccc2[nH]c(C)c(CN3CCCC(C)C3)c(=O)c2c1 (stereo not drawn) | u | x | 0.4
CCN(CCCNC(=O)c1[nH]c(C)c(C(C)=O)c1C)c1ccccc1 | 1.4 | 11.0 | -3.6
CCc1ccc(NC(=O)c2cc(C)on2)cc1 | 1.7 | 4.0 | -3.8
CCOc1ccc(N(CC(=O)Nc2nccs2)S(=O)(=O)c2c(C)noc2C)cc1 | -0.7 | 3.0 | 4.1
SMILES | Proteasome disasm | LNCaP diff act | S aureus QS inh
Cc1nc2ccc3nc(NC(=O)c4ccc5c(c4)OCCO5)sc3c2s1 | 0.9 | 6.0 | -5.1
N#Cc1cnc(SCC(=O)c2ccccc2)nc1N | 14.9 | 7.0 | -0.3
CC[C@H]1OC(=O)C[C@@H](O)[C@H](C)[C@@H](O[C@@H]2O[C@H](C)C[C@H](N(C)C)[C@H]2O)[C@@H](CC=O)C[C@@H](C)C(=O)C=C[C@]2(C)O[C@H]2[C@@H]1C | -0.1 | 15.0 | 51.2*
CC1(C2(O)CC(c3ccccc3)ON2)CCCCC1 (stereo not drawn) | -3.7 | 4.0 | -1.2
CCc1ccc(Nc2cc(=O)n(C3CCCCC3)c(=O)[nH]2)cc1 | 17.6 | 14.0 | 9.2
COC(=O)c1ccc2c(=O)n(CCCCCC(=O)NCc3ccccn3)c(=O)[nH]c2c1 | -2.7 | 1.0 | -8.4
COc1ccc(C2C(C(C)=O)=C(C)N=c3s/c(=C\c4ccc5c(c4)OCO5)c(=O)n32)c(OC)c1 (stereo not drawn) | 1.4 | 4.0 | 0.7
C=C(C)COc1ccc(-c2nc(N)ncc2-c2ccc(OC)cc2)c(O)c1 | -1.3 | 8.0 | 14.5

Compound activity from PubChem.
